From PubChem BioAssay (NCI) come the findings set out here.

What all share (assay): NCI-60 one-dose screen, 48 h (100 = growth as untreated, 0 = no growth, -100 = all killed)
Conditions in all cases: 10 µM unless noted

Assay [1] concerns HCT-15 colon.
The test system of assay [2] is HT29 colon.
Assay [3] relates to SNB-75 CNS.
The subject of assay [4] is SNB-19 CNS.
Assay [5] concerns U251 CNS.
In assay [6] the test system is PC-3 prostate.
Assay [7] deals with SK-MEL-5 melanoma.
For assay [8], the system named is UACC-62 melanoma.
Assay [9] has as its system LOX IMVI melanoma.
The test system of assay [10] is SK-MEL-28 melanoma.
The subject of assay [11] is SK-MEL-2 melanoma.
Assay [12] has as its system EKVX NSCLC.
Assay [13] concerns SN12C renal.
Assay [14] concerns UO-31 renal.
The subject of assay [15] is TK-10 renal.
For assay [16], the system named is A498 renal.
For assay [17], the system named is CCRF-CEM leukemia.
In assay [18] the test system is MOLT-4 leukemia.
Assay [19] concerns ACHN renal.
Assay [20] has as its system CAKI-1 renal.

The panel holds about 83,000 compounds, 20% with a hit somewhere; the sample as a whole holds those more often.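 Activity criterion: percent growth below 10, measured after cells in 96-well plates were exposed to a single compound concentration for 48 hours.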 Unmarked numbers belong to inactive results. Activity calls are given as the source filed them.

Take `COC(=O)CCCCCCCCC1(C)C=CC(C(C)O)=CC1` (stereo not given): the growth was 105% in assay [1]; 99.9% in assay [2]; 106% in assay [3]; 107% in [4]; 98.5% in [5]; 97.6% in [6]. For the same compound, the growth in [7] was 99%; in [8] it was 107%; in assay [9], 96.7%; in assay [10], 119%; in assay [11], 104%; in assay [12], 102%. Further, the growth was 103% in assay [13]; 100% in assay [14]; 92.2% in [15]; 96.1% in assay [16]; 99.7% in [17]; 97.8% in [18].
For `COc1ccc2c(c1)c(CC(=O)NCCOCCOCC(=O)Nc1ccc(OC)c(C(N)=O)c1O)c(C)n2C(=O)c1ccc(Cl)cc1`, the growth was 95.5% in assay [1]; 102% in assay [2]; 89.6% in assay [3]; 106% in assay [4]; 93.3% in assay [5]; 74.6% in assay [6]. Moreover, the growth was 96.6% in assay [7]; 98.8% in assay [8]; 90% in [9]; 119% in [10]; 89% in assay [11]; 94.4% in assay [12]. Besides, the growth in assay [13] is 101%; in assay [14], 74.4%; in assay [15], 100%; in assay [19], 109%; in assay [16], 86.6%; in assay [17] it was 107%. The growth in assay [18] is 74.7%.
With `Cn1ncc2c(Nc3ccccc3Cl)nc(Cl)nc21`, the growth is 98.4% in assay [1]; 96.2% in [2]; 78.6% in assay [3]; 114% in assay [4]; 112% in [5]; 109% in assay [6]. In addition, the growth was 107% in [7]; 87.1% in assay [8]; 104% in assay [9]; 119% in [10]; 123% in [11]; 89.8% in [12]. In addition, the growth was 92% in assay [13]; 101% in assay [14]; 119% in assay [15]; 99.9% in assay [20]; 178% in [16]; 104% in assay [17]. For the same compound, the growth in assay [18] is 125%.
With `Nc1ccccc1NC(=O)c1ccc(CN2CCC/C(=C\c3cccc(Cl)c3)C2=O)cc1`, the growth was 15.4% in assay [1]; 1.41% (active) in assay [2]; 16.5% in assay [3]; 24.3% in assay [4]; 13.7% in assay [5]; 17.7% in assay [6]. Moreover, the growth in assay [7] is -41.9% (active); in assay [8] it was 27.1%; in assay [9], 9.7% (active); in assay [10] it was 48.2%; in assay [11], 11.1%; in assay [12], 20.4%. Also, the growth is 5.8% (active) in [13]; 22.6% in assay [14]; 4.89% (active) in assay [15]; 5.98% (active) in assay [19]; -11% (active) in assay [16]; 4.02% (active) in assay [17]. Further, the growth in assay [18] is 1.63% (active).
Regarding `Clc1ccc(N2N=C(c3cccc(Nc4ccncc4)c3)CC2c2ccc3c(c2)OCO3)cc1` (stereo not given), the growth in assay [1] is -21.1% (active); in assay [2], 3.63% (active); in assay [3], 55.9%; in assay [4] it was 80.6%; in assay [5], 5.93% (active); in [6], 31.3%. Also, the growth is 30.9% in assay [7]; 90.8% in [8]; -74.4% (active) in assay [9]; -12.5% (active) in assay [10]; 94.4% in assay [11]; 74.8% in assay [12]. The growth in assay [13] is 62.6%; in assay [14] it was 41.9%; in assay [15], 83.5%; in assay [20] it was 10%; in [16], 69.7%; in assay [17], 5.74% (active). In addition, the growth in assay [18] was 2.58% (active).
With `C=C1C(=O)O[C@H]2[C@H]1CC/C(COC(=O)CCCCCC(=O)OC/C1=C/CC[C@@]3(C)O[C@H]3[C@H]3OC(=O)C(=C)[C@@H]3CC1)=C\CC[C@@]1(C)O[C@@H]21`, the growth in assay [1] was 0.552% (active); in assay [2] it was 3.42% (active); in assay [3], 46.5%; in [4] it was 62.4%; in assay [5], 47.8%; in assay [6] it was 29.8%. For the same compound, the growth in assay [7] is 26.3%; in assay [8], 8.53% (active); in assay [9], -53.5% (active); in assay [10], 18.5%; in [11], 55.7%; in assay [12], 19.9%. Further, the growth is 0.951% (active) in assay [13]; -32.1% (active) in [14]; 7.18% (active) in [15]; -25.7% (active) in assay [19]; 90.5% in assay [16]; 4.16% (active) in assay [17]. Also, the growth in assay [18] was 0.768% (active).
For the compound `O=C(OC(OC(=O)c1cc(Cl)cc(Cl)c1)c1cccc2ccccc12)c1ccccc1` (stereo not given), the growth was 106% in assay [1]; 86.7% in assay [2]; 99.3% in [3]; 100% in assay [4]; 98.3% in [5]; 91.2% in assay [6]. The growth in assay [7] was 102%; in assay [8], 86.4%; in assay [9] it was 92.3%; in assay [10], 111%; in [11], 91.1%; in [12], 97.7%. The growth was 97.5% in assay [13]; 75.6% in assay [14]; 90.7% in assay [15]; 102% in assay [19]; 84.8% in assay [16]; 93.6% in assay [17]. In assay [18], the growth was 103%.
For `O=C1Nc2ccccc2/C1=N/c1nc(-c2ccc(Cl)cc2)cs1`, the growth in assay [1] was 71.2%; in [2], 46.3%; in [3], 90.8%; in assay [4], 75.1%; in assay [5], 53.8%; in assay [6], 35.2%. In addition, the growth in assay [7] is 76.7%; in assay [8], 61%; in assay [9] it was 68.9%; in assay [10], 84.4%; in assay [11], 88.2%; in assay [12], 60.2%. The growth is 79.1% in assay [13]; 52.2% in assay [14]; 87.9% in assay [15]; 51% in [16]; 41% in [17]; 25% in [18].
